The subject of experiment [1] is Wnt5a (protein binding on small-molecule microarray). Nature of the experiment: small molecules binding Wnt5a protein – biophysical, small-molecule microarray, 635/667 nm fluorescence, primary screen (AID 1142).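 Also: fluorescence read at 667 nm with signal to noise per printed feature.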 The conditions noted are these: 635 nm fluorescence, higher = more signal.
The nature of experiment [2]: ATP-based viability of Huh7 replicon cells – cell-based, CellTiter-Glo luminescence, basal, 48 h, cytotoxicity control for HCV replication inhibitor project, primary screen (AID 1143).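 Also: Huh7 hepatoma cells carrying a hepatitis C replication reporter with no stimulus; test concentration not given here.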 The conditions noted are these: higher = more signal, called active from +8 up or from −8 down.
Experiment [3] in a line: Pseudomonas biofilm growth suppression – PAO1 strain, BacTiter-Glo luminescence, LB-PBS, primary screen (AID 1144). The conditions noted are these: P. aeruginosa PAO1 biofilm, 12 h, higher = more signal.
The nature of experiment [4]: basal CRE-LacZ reporter activity in PC12 – cell-based, unstimulated, primary screen (AID 1145). The conditions noted are these: no forskolin, luminescence, 4.5 h, higher = more signal, called active from +8 up or from −8 down.
Experiment [5] in a line: forskolin-driven CRE-LacZ activity in PC12 – cell-based, CRE-LacZ reporter, forskolin-stimulated, primary screen (AID 1146).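 Also: PC12 cells with 6xCRE LacZ reporter stimulated by forskolin 10 µM; beta-galactosidase reporter signal reflecting CREB driven transcription.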 The conditions noted are these: luminescence, 4.5 h, higher = more signal, called active from +8 up or from −8 down.
The target in experiment [6] is Streptavidin (Streptomyces avidinii) (UniProt P22629). Nature of the experiment: compounds binding control protein streptavidin – biophysical, small-molecule microarray, 635/667 nm fluorescence, artefact control for SMM compound annotation, primary screen (AID 1147).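 Also: signal reflects streptavidin binding to arrayed compounds as a control protein.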 The conditions noted are these: higher = more signal.
Streptavidin (Streptomyces avidinii), sequence (P22629 whole entry, looked up): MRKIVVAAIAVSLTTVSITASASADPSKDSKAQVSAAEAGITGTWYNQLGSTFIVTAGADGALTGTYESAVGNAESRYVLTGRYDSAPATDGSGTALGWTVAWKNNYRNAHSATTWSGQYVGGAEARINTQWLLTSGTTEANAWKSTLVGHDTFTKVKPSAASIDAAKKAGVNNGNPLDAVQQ
Experiment [7] is described as follows: probe aInhba binding on compound microarray – biochemical, small-molecule microarray, 635/667 nm fluorescence, primary screen (AID 1148).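 Also: score merges 667nm spot fluorescence with signal-to-noise for antibody binding to printed compounds.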 The conditions noted are these: higher = more signal.
The target in experiment [8] is Torsin-1A (Homo sapiens) (UniProt O14656). Nature of the experiment: TOR1A wild-type binding on microarray – cell lysate, small-molecule microarray, lysate, 635/667 nm, primary screen (AID 1149). The conditions noted are these: COS7 hTOR1A-WT lysate, 635 nm fluorescence, higher = more signal.
Torsin-1A (Homo sapiens), sequence (O14656 whole entry, looked up): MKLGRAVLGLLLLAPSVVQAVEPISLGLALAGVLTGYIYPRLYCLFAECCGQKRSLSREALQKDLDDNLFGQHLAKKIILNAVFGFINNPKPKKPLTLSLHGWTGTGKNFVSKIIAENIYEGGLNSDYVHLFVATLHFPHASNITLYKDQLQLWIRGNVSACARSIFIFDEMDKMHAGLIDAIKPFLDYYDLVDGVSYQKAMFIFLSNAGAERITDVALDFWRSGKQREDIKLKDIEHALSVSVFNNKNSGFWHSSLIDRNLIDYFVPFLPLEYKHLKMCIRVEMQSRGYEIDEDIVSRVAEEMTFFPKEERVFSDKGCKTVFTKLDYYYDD
The target is the same in experiment [9]. In words: torsin A mutant lysate binding on microarrays – cell lysate, small-molecule microarray, COS7 lysate, 635/667 nm fluorescence, primary screen (AID 1150).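 Also: score pools 667 nm emission and signal to noise measuring lysate protein binding.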 The conditions noted are these: COS7 hTOR1A mutant lysate, 635 nm fluorescence, higher = more signal.
Experiment [10] concerns Sonic hedgehog protein (Shh). Nature of the experiment: Sonic hedgehog microarray binding compounds – biochemical, small-molecule microarray, 635/667 nm fluorescence, primary screen (AID 1151).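 Also: Shh protein binding to compounds spotted on small-molecule microarray slides; score combines spot fluorescence intensity with signal-to-noise across triplicate slides.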 The conditions noted are these: 635 nm fluorescence, higher = more signal.
A short description of experiment [11]: optical density shifts of acrAB sulA E. coli – strain DRC41, OD650, 48 h, E. coli filamentation inducer project, primary screen (AID 1152).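 Also: E. coli MC1000 strain DRC41 lacking acrAB efflux pump and sulA.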 The conditions noted are these: higher = more signal, called active from +8 up or from −8 down.
Experiment [12] can be described thus: probe aLefty1 binding on compound microarray – biochemical, small-molecule microarray, 635/667 nm fluorescence, primary screen (AID 1153).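 Also: score merges spot fluorescence with signal-to-noise ratio from the scanned slide images.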 The conditions noted are these: higher = more signal.
Experiment [13] in a line: plasmodial surface anion channel blockers, osmotic lysis – cell-based, P. falciparum Indochina, OD700, 1 h, primary screen (AID 1154). The conditions noted are these: P. falciparum Indochina infected RBC osmotic lysis, higher = more signal, called active from +8 up or from −8 down.
Experiment [14] in a line: plasmodial surface anion channel blockers, osmotic lysis – cell-based, P. falciparum Indochina, OD700, 2 h, primary screen (AID 1155).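 Also: lysis reports solute entry through the parasite surface anion channel PSAC.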 The conditions noted are these: P. falciparum Indochina infected erythrocytes, higher = more signal, called active from +8 up or from −8 down.
The nature of experiment [15]: changes in parasitized red cell lysis, either direction – P. falciparum Indochina, OD700, 3 h, PSAC antagonist project, primary screen (AID 1156). The conditions noted are these: P. falciparum-infected erythrocytes, osmotic lysis, higher = more signal, called active from +8 up or from −8 down.
Experiment [16] in a line: plasmodial surface anion channel blockers, osmotic lysis – cell-based, P. falciparum Indochina, OD700, 18 h, primary screen (AID 1157). The conditions noted are these: P. falciparum Indochina infected erythrocytes, osmotic lysis OD700, 18 h; higher = more signal, called active from +8 up or from −8 down.
Experiment [17] is described as follows: S6 kinase pathway phospho-S6 level changes – cell-based, A549, cytoblot, luminescence, serum-stimulated, primary screen (AID 1158).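 Also: serum-stimulated A549 lung adenocarcinoma cells; signal is phosphorylated S6 detected by cytoblot immunostaining with HRP secondary.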 The conditions noted are these: 5 h, higher = more signal.
Experiment [18] has as its target NADPH oxidase 2 (Homo sapiens) (UniProt P04839). In words: compounds shifting NOX2 Amplex Red fluorescence – cell-based, HEK293-NOX2, PMA-stimulated, NOX inhibitor project, primary screen (AID 1159). Also: test concentration not given here. The conditions noted are these: 45 min, higher = more signal, called active from +8 up or from −8 down.
Experiment [19] concerns the target NADPH oxidase 4 (Homo sapiens) (UniProt Q9NPH5). Nature of the experiment: compounds shifting NOX4 Amplex Red fluorescence – cell-based, HEK293-NOX4, tetracycline-induced, NOX inhibitor project, primary screen (AID 1160). The conditions noted are these: HEK293-NOX4, Amplex Red H2O2 fluorescence, 45 min; higher = more signal, called active from +8 up or from −8 down.

In experiment [20] the target is NADPH oxidase 5 (Homo sapiens) (UniProt Q96PH1). Nature of the experiment: compounds shifting NOX5 Amplex Red fluorescence – cell-based, HEK293-NOX5, NOX inhibitor project, primary screen (AID 1161). The conditions noted are these: HEK293-NOX5, ionomycin, 45 min, higher = more signal.
NADPH oxidase 5 (Homo sapiens), sequence (Q96PH1 whole entry, looked up): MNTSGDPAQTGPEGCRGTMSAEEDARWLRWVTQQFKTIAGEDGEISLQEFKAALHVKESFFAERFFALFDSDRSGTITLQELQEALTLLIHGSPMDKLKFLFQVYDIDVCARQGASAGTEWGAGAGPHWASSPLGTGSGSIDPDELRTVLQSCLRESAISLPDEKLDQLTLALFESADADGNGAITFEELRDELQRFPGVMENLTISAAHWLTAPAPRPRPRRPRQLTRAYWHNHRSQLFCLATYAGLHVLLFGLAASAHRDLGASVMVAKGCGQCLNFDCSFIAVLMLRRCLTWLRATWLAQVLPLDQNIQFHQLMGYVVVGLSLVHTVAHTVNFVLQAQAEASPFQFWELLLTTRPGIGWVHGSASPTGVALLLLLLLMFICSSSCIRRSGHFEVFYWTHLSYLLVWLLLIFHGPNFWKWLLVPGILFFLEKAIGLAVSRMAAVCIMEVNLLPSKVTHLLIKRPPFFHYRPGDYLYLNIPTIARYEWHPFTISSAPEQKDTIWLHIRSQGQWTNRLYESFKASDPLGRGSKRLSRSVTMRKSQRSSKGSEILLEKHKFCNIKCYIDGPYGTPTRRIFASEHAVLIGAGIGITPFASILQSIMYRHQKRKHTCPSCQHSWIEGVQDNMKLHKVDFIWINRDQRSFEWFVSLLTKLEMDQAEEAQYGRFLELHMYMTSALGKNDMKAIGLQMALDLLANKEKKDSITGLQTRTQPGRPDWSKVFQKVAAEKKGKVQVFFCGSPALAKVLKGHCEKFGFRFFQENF

Activity calls are given as the source filed them. Unless noted, no rule for the calls is given here.

In PubChem BioAssay one finds composite z-score and z-score data, which are given here for four compounds.

NADPH oxidase 2 (Homo sapiens), sequence (P04839 whole entry, looked up): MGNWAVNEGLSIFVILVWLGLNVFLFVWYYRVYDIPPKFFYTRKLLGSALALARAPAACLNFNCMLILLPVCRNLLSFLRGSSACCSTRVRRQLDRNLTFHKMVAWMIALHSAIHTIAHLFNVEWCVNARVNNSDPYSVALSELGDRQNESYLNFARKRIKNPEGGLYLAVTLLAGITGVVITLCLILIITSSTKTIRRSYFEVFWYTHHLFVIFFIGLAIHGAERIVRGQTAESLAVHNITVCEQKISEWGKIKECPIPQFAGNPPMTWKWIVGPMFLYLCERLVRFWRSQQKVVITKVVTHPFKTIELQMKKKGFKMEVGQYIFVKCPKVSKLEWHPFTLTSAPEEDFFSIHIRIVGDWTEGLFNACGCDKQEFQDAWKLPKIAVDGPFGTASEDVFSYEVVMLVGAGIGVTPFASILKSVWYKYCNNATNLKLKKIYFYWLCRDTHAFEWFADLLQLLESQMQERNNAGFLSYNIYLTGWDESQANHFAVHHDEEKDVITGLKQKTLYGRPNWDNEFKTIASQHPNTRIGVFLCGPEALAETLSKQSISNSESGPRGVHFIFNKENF
NADPH oxidase 4 (Homo sapiens), sequence (Q9NPH5 whole entry, looked up): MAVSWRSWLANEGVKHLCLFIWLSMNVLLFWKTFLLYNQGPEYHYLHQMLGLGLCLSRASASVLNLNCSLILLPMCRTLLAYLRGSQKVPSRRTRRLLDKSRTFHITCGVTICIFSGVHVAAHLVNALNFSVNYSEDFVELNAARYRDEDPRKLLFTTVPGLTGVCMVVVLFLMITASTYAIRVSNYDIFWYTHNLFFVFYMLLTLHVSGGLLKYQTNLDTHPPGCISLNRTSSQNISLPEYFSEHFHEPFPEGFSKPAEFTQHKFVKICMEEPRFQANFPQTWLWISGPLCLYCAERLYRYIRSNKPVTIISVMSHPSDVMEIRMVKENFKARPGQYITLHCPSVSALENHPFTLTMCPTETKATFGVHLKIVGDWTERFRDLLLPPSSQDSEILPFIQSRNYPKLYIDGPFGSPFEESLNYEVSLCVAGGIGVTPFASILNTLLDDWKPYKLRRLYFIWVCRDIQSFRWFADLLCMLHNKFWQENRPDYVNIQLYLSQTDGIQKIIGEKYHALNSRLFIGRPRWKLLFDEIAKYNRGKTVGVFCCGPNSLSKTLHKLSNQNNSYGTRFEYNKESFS

As to `O=C1CCCC=C1C(O)c1ccc([N+](=O)[O-])cc1` (stereo not given), the composite z-score in [1] is 0.042; in [6], 0.0753; in experiment [7], -0.212; in experiment [8], 0.911; in [9], 0.0183; in [10], -0.676. In addition, the composite z-score in experiment [12] is -0.217. Moreover, the z-score in experiment [2] is 1.18 (inactive); in experiment [3] it was 0.843 (inactive); in experiment [4] it was -0.706 (inactive); in experiment [5] it was 0.126 (inactive); in experiment [11], 0.134 (inactive); in experiment [13] it was -0.487 (inactive). Further, the z-score in experiment [14] was -0.347 (inactive); in experiment [15] it was -0.324 (inactive); in [16], -0.342 (inactive); in [17], 0.317; in experiment [18], 1.42 (inactive); in experiment [19], 0.262 (inactive). The z-score in experiment [20] was -0.56.
As for `CC(C)=NO[C@@H](C)c1cn([C@H](CO)Cc2ccccc2)nn1`, the composite z-score was 0.0949 in experiment [1]; 0.561 in experiment [6]; -0.0681 in experiment [7]; 0.818 in experiment [8]; 0.39 in experiment [9]; 0.469 in experiment [10]. Moreover, in experiment [12], the composite z-score is 0.423. In addition, the z-score in [2] is -0.172 (inactive); in experiment [3] it was -0.643 (inactive); in experiment [4] it was 0.573 (inactive); in [5], -0.537 (inactive); in experiment [11], -1.99 (inactive); in [13], -0.407 (inactive). Besides, the z-score in experiment [14] was -1.7 (inactive); in [15], -0.222 (inactive); in experiment [16], -1.75 (inactive); in experiment [17] it was 1.54; in experiment [18], -0.689 (inactive); in [19] it was 0.0692 (inactive). Further, the z-score in experiment [20] came out at 0.628.
`CC(C)=CCCC(C)=CCON=C1C[C@@H](O)[C@@H](O)[C@@H]2[C@@H]3C(=O)N(c4cccc(Oc5ccccc5)c4)C(=O)[C@@H]3CC[C@H]12`: the composite z-score is -0.022 in experiment [1]; -0.11 in experiment [6]; -0.128 in [7]; 0.575 in [8]; 0.704 in experiment [9]; 1.51 in experiment [10]. For the same compound, in [12], the composite z-score worked out at 0.0363. For the same compound, the z-score was -1.47 (inactive) in experiment [2]; 1.73 (inactive) in experiment [3]; -0.205 (inactive) in experiment [4]; -0.158 (inactive) in [5]; 0.349 (inactive) in [11]; 2.26 (inactive) in experiment [13]. The z-score in [14] was 1.25 (inactive); in experiment [15], 0.17 (inactive); in experiment [16], 0.722 (inactive); in [17], 0.34; in experiment [18] it was -1.35 (inactive); in experiment [19], 0.0399 (inactive). For the same compound, in [20], the z-score is -0.583.
With `CC(C)=NO[C@H](C)c1cn([C@@H]2COC[C@H]2O)nn1`, the composite z-score was 0.185 in [1]; -0.085 in experiment [6]; -0.0963 in [7]; 0.455 in experiment [8]; 0.461 in experiment [9]; 0.477 in [10]. This compound registered a composite z-score in experiment [12] of -0.0518. Further, the z-score in experiment [2] is 0.495 (inactive); in experiment [3], -1.16 (inactive); in experiment [4], 0.099 (inactive); in [5], -0.0851 (inactive); in [11] it was 0.36 (inactive); in experiment [13], 0.813 (inactive). For the same compound, the z-score was 0.935 (inactive) in experiment [14]; 0.627 (inactive) in experiment [15]; 0.489 (inactive) in experiment [16]; 0.381 in experiment [17]; 0.0279 (inactive) in [18]; 0.549 (inactive) in experiment [19]. The z-score in [20] is 0.595.
